Laboratory results from PubChem BioAssay AID1481 (The Scripps Research Institute Molecular Screening Center, 2009).
Where “and” joins values, the source holds several entries; their conditions need not be identical. Identical values can stand only once. Out of some 220,000 compounds screened, about 920 (0.42%) were called active. No stated cut-off is given here; in the data, active means inhibition above about 15%; inactive means the rest. The sample as a whole holds a higher share of actives than the screen did.

What follows are molecules tested against Transitional endoplasmic reticulum ATPase (Homo sapiens) (UniProt P55072) (assay: p97 ATP hydrolysis blockers – biochemical, primary screen (AID 1481;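 further: 0% = DMSO vehicle and 100% = wells lacking enzyme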)). Settings: recombinant p97 ATPase, Kinase-Glo ATP luminescence, 3 h; at 8 µM; hits give high values.
Chain of Transitional endoplasmic reticulum ATPase (Homo sapiens) (P55072 whole entry, looked up): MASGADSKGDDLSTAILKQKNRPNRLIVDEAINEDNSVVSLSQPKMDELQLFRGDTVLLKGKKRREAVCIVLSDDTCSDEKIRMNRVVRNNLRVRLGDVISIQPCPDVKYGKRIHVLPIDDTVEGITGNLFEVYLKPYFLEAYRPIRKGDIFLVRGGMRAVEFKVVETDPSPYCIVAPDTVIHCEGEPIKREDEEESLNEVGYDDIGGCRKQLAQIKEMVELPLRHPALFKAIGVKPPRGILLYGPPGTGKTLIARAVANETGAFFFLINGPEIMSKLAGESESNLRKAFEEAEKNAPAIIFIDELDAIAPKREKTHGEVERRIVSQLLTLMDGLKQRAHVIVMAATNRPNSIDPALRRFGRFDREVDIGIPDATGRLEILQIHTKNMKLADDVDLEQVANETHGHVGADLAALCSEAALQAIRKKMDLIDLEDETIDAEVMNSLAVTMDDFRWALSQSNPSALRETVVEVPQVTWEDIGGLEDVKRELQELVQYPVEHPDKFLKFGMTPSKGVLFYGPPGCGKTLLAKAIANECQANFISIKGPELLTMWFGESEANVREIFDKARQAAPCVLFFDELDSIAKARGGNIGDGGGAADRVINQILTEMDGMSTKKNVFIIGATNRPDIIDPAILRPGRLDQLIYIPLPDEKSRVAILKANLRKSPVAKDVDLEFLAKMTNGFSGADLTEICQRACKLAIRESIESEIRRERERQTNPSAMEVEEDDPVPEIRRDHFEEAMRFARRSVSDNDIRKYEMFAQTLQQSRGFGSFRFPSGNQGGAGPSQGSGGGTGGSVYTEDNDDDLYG
For `Cc1cc(C)c(NC(=O)CN2C(=O)NC(Cc3ccccc3)C2=O)c(C)c1` (centres undefined), the inhibition was -0.65% (inactive).
For `CN(C)C=NC(=O)c1cccn1-c1ncc(C(F)(F)F)cc1Cl`, the inhibition was -5.69% (inactive).
For `CCOc1nc(OCC)nc(-n2cc(-c3ccccc3)nn2)n1`, the inhibition was 24.2% (active).
For `CC(C(=O)O)n1cnc2sc3c(c2c1=O)CCCC3` (centres undefined), the inhibition was 19.5% (active).
For `Cc1cc(C)c2c(n1)nn1c(N3CCN(c4cccc(Cl)c4)CC3)cc(C)nc21`, the inhibition was -0.34% (inactive).
`COC(=O)c1scc(S(=O)(=O)C(C)(C)C)c1-n1cccc1` was tested, and the inhibition was 3.92% (inactive).
For `O=[N+]([O-])c1cc([N+](=O)[O-])c2cccnc2c1O`, the inhibition was -0.5% (inactive).
With `COc1ccccc1-n1c(-c2cc(-c3ccco3)[nH]n2)n[nH]c1=S` the inhibition was 6.44% (inactive).
`O=C(Nc1nnc(Cc2ccccc2)s1)c1cnccn1` was tested, and the inhibition was 1.61% (inactive).
`Cc1ccc(/C=N/NC(=O)COc2ccccc2-c2ccccc2)cc1` was tested, and the inhibition was -5.12% (inactive).
`CN(C)[C@@H]1C(=O)C(C(N)=O)=C(O)[C@@]2(O)C(=O)C3=C(O)c4c(O)ccc(Cl)c4[C@@H](O)[C@H]3C[C@@H]12` was tested, and the inhibition was 23.4% (active).
`COc1ccc(CS(=O)/C(Cl)=C(/Cl)C(=O)Nc2ccc(OC)nc2)cc1` (centres undefined) was tested, and the inhibition was 22% (active).
For `CCN(CC)CCNC(=O)CCCCCn1c(=O)[nH]c2cc(C(=O)OC)ccc2c1=O`, the inhibition was 15% (active).
For `CN(CC(=O)NCCc1ccccc1)S(=O)(=O)c1cnc[nH]1`, the inhibition was -2.11% (inactive).
For `Cc1cc(C)cc(NC(=O)N(C)Cc2ccccc2)c1`, the inhibition was -0.6% (inactive).
In the case of `Cc1ccc2c(c1)NCC(C(=O)NC1CCC(C)CC1)O2` (centres undefined), the inhibition is reported as 18.4% (active).
With `Cc1[nH][nH]c(=O)c1C(c1ccc(-c2ccc(Cl)cc2)o1)c1c(C)[nH][nH]c1=O` the inhibition was 18.4% (active).
`O=C(CCl)N(Cc1cccc([N+](=O)[O-])c1)c1cccc(Cl)c1` was tested, and the inhibition was -3.6% (inactive).
With `CN1C(=O)/C(=C\c2cc(Br)cs2)c2ccccc21` the inhibition was 7.61% (inactive).
For `CC1(C)CC(N2CCN(C(c3ccccc3)c3ccccc3)CC2)=CC(=[N+]2CCCCC2)C1`, the inhibition was -4.13% (inactive).
`COCC(C)OC(=O)c1c(N)n(CCCN2CCOCC2)c2nc3ccccc3nc12` (centres undefined) was tested, and the inhibition was 4.25% (inactive).
`Cc1cc2nc3c(=O)n(Cc4ccccc4)c(=O)[nH]c3nc2cc1N` was tested, and the inhibition was 8% (inactive).
In the case of `CC(C)(C)c1cnnn1-c1ccc([N+](=O)[O-])cc1`, the inhibition is reported as 4.98% (inactive).
`CCCCN1C(=O)/C(=C(/C#N)C(N)=O)c2ccccc21` was tested, and the inhibition was 1.92% (inactive).
With `CCN(c1ccccc1)S(=O)(=O)c1ccc(NC(=O)C(C)(C)C)cc1` the inhibition was 0.99% (inactive).
In the case of `O=C(/C=C/c1ccc2c(c1)OCCO2)c1ccc(O)cc1`, the inhibition is reported as 9.09% (inactive).
In the case of `Cn1sc(=O)c2cc(S(=O)(=O)NC3CC3)ccc21`, the inhibition is reported as 13.5% (inactive).
For `COc1ccc(-c2cc(-c3ccc(N)cc3)nc(N)c2C#N)cc1OC`, the inhibition was 18.6% (active).
With `C/C(=N/NC(=S)Nc1ccccc1)c1ccc2c(c1)OCO2` the inhibition was 2.26% (inactive).
With `O=C(Nc1nnc(CCN2CCCCC2)s1)c1cccc(Cl)c1` the inhibition was 2.22% (inactive).
`Cc1nn(Cc2ccccc2)c2c1C(c1ccccc1)C(C#N)=C(N)O2` (centres undefined) was tested, and the inhibition was 10.6% (inactive).
With `N#Cc1c(-c2ccc(F)cc2)nc(-c2ccccc2)[nH]c1=O` the inhibition was 1.67% (inactive).
In the case of `Cc1cc(C(=O)NNC(=O)c2cccc(S(=O)(=O)N3CCOCC3)c2)c2ccccc2n1`, the inhibition is reported as -3.18% (inactive).
For `O=C(CN1CCN(c2ccc(O)cc2)CC1)Nc1cc(S(=O)(=O)N2CCOCC2)ccc1Cl`, the inhibition was 6.43% (inactive).
`C=CCNC(=O)CSc1nc2scc(-c3ccco3)c2c(=O)n1CC=C` was tested, and the inhibition was 6.86% (inactive).
With `COc1ccc(CCNS(=O)(=O)c2ccc(Cl)s2)cc1OC` the inhibition was -7.85% (inactive).
With `CN(C)c1ccc(/C=C/C(=O)c2ccc(C(C)(C)C)cc2)cc1[N+](=O)[O-]` the inhibition was 3.04% (inactive).
`CN(C)c1ccc(/C=C/C(=O)c2ccc(O)cc2)cc1[N+](=O)[O-]` was tested, and the inhibition was 0.06% (inactive).
`Cc1ccc(C(O)P(=O)(OC(C)C)c2ccc(N(C)C)cc2)cc1` (centres undefined) was tested, and the inhibition was 0.27% (inactive).
For `N#CC1=C(N)Oc2n[nH]c(CSc3ccccc3)c2C12C(=O)Nc1ccccc12` (centres undefined), the inhibition was 7.12% (inactive).
In the case of `N=c1c2c3c(sc2ncn1N)CCCC3`, the inhibition is reported as 5.38% (inactive).
In the case of `COc1cc(OC)c(C(=O)Nc2ccccc2-c2ccccc2)cc1OC`, the inhibition is reported as 0.92% (inactive).
`CN1CCN(c2ccc(S(=O)(=O)N3CCOCC3)cc2NC(=O)CCc2ccccc2)CC1` was tested, and the inhibition was 4% (inactive).
With `Cc1cc(Nc2ccc(N3CCOCC3)cc2)c2cccc(C)c2n1` the inhibition was 4.03% (inactive).
`CC(=O)N1CCc2cc(Br)cc(S(=O)(=O)CCC(=O)Nc3c(C)n(C)n(-c4ccccc4)c3=O)c21` was tested, and the inhibition was 16.1% (active).
With `CCOC(=O)C(C)n1cnc2sc(C)c(C)c2c1=O` (centres undefined) the inhibition was -1.18% (inactive).
With `Brc1ccc(-c2csc(N/N=C/c3cccnc3)n2)cc1` the inhibition was 0.38% (inactive).
`Cc1cc(C)c(C#N)c(N2CCC(C(N)=O)CC2)n1` was tested, and the inhibition was 3.21% (inactive).
With `COc1ccccc1C1C(C#N)=C(N)Oc2c1c(-c1ccccc1)nn2-c1ccccc1` (centres undefined) the inhibition was 27.6% (active).
For `C#CCOCCOCCOCCNc1nc(N2CCN(C(=O)C(Cc3ccc(O)cc3)n3cc(C(N)CC(C)C)nn3)CC2)nc(N2CCN(C(=O)C(Cc3ccc(O)cc3)n3cc(C(N)C(C)CC)nn3)CC2)n1` (centres undefined), the inhibition was 14.7% (active).
For `Cc1cc(C(C)(C)C)cc(C)c1N`, the inhibition was 7.52% (inactive).
For `Cc1ccc(S(=O)(=O)CC(=O)Nc2c(C)n(C)n(-c3ccccc3)c2=O)cc1`, the inhibition was 0.73% (inactive).
For `CCOC(=O)c1ccccc1C(=O)N1CCOCCOCCOCC1`, the inhibition was -4.13% (inactive).
In the case of `Fc1ccccc1/C=C1\CCCC2=C1Nc1ncnn1C2c1ccccc1F` (centres undefined), the inhibition is reported as 3.82% (inactive).
With `C/C=N/N(c1ccccc1)c1ccccc1` the inhibition was 0.39% (inactive).
With `CCC(=O)OCCNc1nc(-c2ccccc2)nc2ccccc12` the inhibition was 4.18% (inactive).
`Cc1ccc2nc(-c3ccc(NC(=O)c4cccnc4)cc3)oc2c1` was tested, and the inhibition was -7.59% (inactive).
For `O=C(NCCc1ccccn1)c1cccnc1Oc1ccc(Cl)cc1`, the inhibition was -3.2% (inactive).
For `CC(C)CNC(=O)/C=C/C(=O)O`, the inhibition was 1.63% (inactive) and 0.6% (inactive).
